In the first assay the target is TMEM109. As to the kind of experiment: pooled miR-30 sensor sort-seq; sequence = guide strand. The conditions noted are these: shRNA.
In turn, TGGGTCAAGACATCAACTGGGG came in with a sensor-assay potency score (higher = more potent) of -0.224.

The sequence TGTGATTCCACATCAAACCTGA returned a sensor-assay potency score (higher = more potent) of 0.855. Turning to TTCCACATCAAACCTGAACAGT, the sensor-assay potency score (higher = more potent) is -0.603.

TTTGGTATGACACTGGCGGTGT had a sensor-assay potency score (higher = more potent) of 0.696. With TCCCTCGCACAGATCGACCTAT, the sensor-assay potency score (higher = more potent) is -0.902. In turn, TTTAAAACCAACCAAGCACTGA yielded a sensor-assay potency score (higher = more potent) of -0.265. Same read-out and setting: the result for TATTCTTCACATCATGTGCCAA reads -0.456; that for TTGAACACATGCTTTCCCCATG, -0.916. In turn, TCGCACAGATCGACCTATCTGG displayed a sensor-assay potency score (higher = more potent) of -0.204.

Turning to TCTGGGTCAAGACATCAACTGG, the sensor-assay potency score (higher = more potent) was -1.37. TTTCTCTGTTTCTCTTGGCTAG returned a sensor-assay potency score (higher = more potent) of -0.388. On to TTTGAACACATGCTTTCCCCAT, for which the sensor-assay potency score (higher = more potent) was -0.568.

The next assay deals with TMEM110. Described as above. The conditions noted are these: shRNA.
For the sequence TTGGAAGTGTCTAAAAACCATA, the sensor-assay potency score (higher = more potent) was -1.5. The sequence TTAAGTCACAGTAGTCTGGGGG yielded a sensor-assay potency score (higher = more potent) of -0.231. The sequence TTTAAGTCACAGTAGTCTGGGG came in with a sensor-assay potency score (higher = more potent) of 0.109. For TTAGCTTTCGTCTTCCCCTTTC, the sensor-assay potency score (higher = more potent) was -0.779. For the sequence TTTTAAGTCACAGTAGTCTGGG, the sensor-assay potency score (higher = more potent) was found to be 0.293. Still for that read-out and setting: for TAAGTCACAGTAGTCTGGGGGC the value was 0.0391; for TTTGTAGTGCAACTGAATGGGG, -0.728. For TTCTAGCTTAGCTTTCGTCTTC, the sensor-assay potency score (higher = more potent) is -0.0536. TTCTTCTAGCTTAGCTTTCGTC displayed a sensor-assay potency score (higher = more potent) of -0.864. In turn, TTCAGTGAGATCTGCTAGGTAT had a sensor-assay potency score (higher = more potent) of 0.113. Consider TTTTTAAGTCACAGTAGTCTGG, for which the sensor-assay potency score (higher = more potent) was -0.583. TTGTAGTGCAACTGAATGGGGA yielded a sensor-assay potency score (higher = more potent) of -0.276.

A further assay has as its target TMEM117. The description is as above. The following applies: shRNA.
As for TTGAACATCAGATACATGGGTC, the sensor-assay potency score (higher = more potent) was determined as 0.48.

The sequence TTAATCGGAGCAACTGACCAAA yielded a sensor-assay potency score (higher = more potent) of -0.0675. TTGTCTTGATTCTCCATGCGTG: the sensor-assay potency score (higher = more potent) is -0.601. Regarding TTGAAGTCAGACCTGATGCAAA, the sensor-assay potency score (higher = more potent) was -0.838. For the sequence TATCAGTGACCATCCAAGCTGT, the sensor-assay potency score (higher = more potent) is -0.461. Same read-out and setting: for TTAGTGTGATTGGACCTCCATT the value was -1.69; for ATTTACATCAACATCTCCCATG, -0.907; for TACATCAACATCTCCCATGAAA, -1.02.

Take TATTACTGAATTTTGCATCTGT: the sensor-assay potency score (higher = more potent) came out at 1.08. Still for that read-out and setting: the result for TTTGTCTTGATTCTCCATGCGT reads -0.0154. In the case of TAGTAGATTCGTTCAACTGTGA, the sensor-assay potency score (higher = more potent) was found to be 0.105.

The sequence TTTCACTGTATATATCTTCTGC came in with a sensor-assay potency score (higher = more potent) of -0.0324.

A further assay has as its target TMEM130. The assay is described as above. The conditions noted are these: shRNA.
Take TAGTTATGGATTTTTAACCCTT: the sensor-assay potency score (higher = more potent) is -0.844. The same measure, in the same setting: the result for TTCAAGGTCACGGTCATCTTTT reads -0.705. The sequence TTGTCCTTGGCCACCAGGCTGG displayed a sensor-assay potency score (higher = more potent) of -1.04.

Values taken from the OligoGym collection.
Further: reference of the scale not given here.
